# Counter-ions that a name gives are not always drawn. Unmarked numbers belong to inactive results.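 How the source made its calls: active = AUC significantly below DMSO controls by Student t-fit with adjusted P under 0.01; inactive = not significantly reduced.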
# Tested on: Haemophilus parainfluenzae
# Experiment: growth AUC normalised to DMSO control (fraction of control); higher = less growth inhibition, active = hit call of the paper
# Details: 20 µM
# In short: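 For the AUC endpoint, growth curves were integrated by the trapezoidal rule up to the exponential-to-stationary transition and normalised to DMSO controls on the same plate. The curves came from OD578 readings taken hourly for 24 h, in three biological replicates. Pathogens had been passaged anaerobically twice and inoculated at an OD578 of 0.01 into pre-reduced mGAM plates carrying 20 μM compound and 1% DMSO, sealed with breathable membranes. Medium for Haemophilus parainfluenzae also contained hemin and NAD.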
row,SMILES,growth AUC normalised to DMSO control
1,CC[N+](CC)(CC(=O)Nc1c(C)cccc1C)Cc1ccccc1 [Denatonium benzoate],1.05
2,S=c1[nH]cnc2nc[nH]c12 [Mercaptopurine],0.997
3,O=C(CCCN1CCC(O)(c2ccc(Br)cc2)CC1)c1ccc(F)cc1 [Bromperidol],1.02
4,Cc1cc(NS(=O)(=O)c2ccc(N)cc2)no1 [Sulfamethoxazole],1.01
5,Cc1cn[nH]c1 [Fomepizole],0.954
6,CCCCNc1cc(C(=O)O)cc(S(N)(=O)=O)c1Oc1ccccc1 [Bumetanide],0.991
7,Cc1cccc(Nc2ccncc2S(=O)(=O)NC(=O)NC(C)C)c1 [Torsemide],0.978
8,NCCCC(O)(P(=O)(O)O)P(=O)(O)O [Alendronate sodium],1.05
9,Nc1ccc(O)c(C(=O)O)c1 [Mesalamine],1.05
10,COc1cc(C(=O)NCc2ccc(OCCN(C)C)cc2)cc(OC)c1OC [Trimethobenzamide hydrochloride],1.05
11,CCOC(=O)[C@H](CCc1ccccc1)N[C@@H](C)C(=O)N1[C@H](C(=O)O)C[C@@H]2CCC[C@@H]21 [Ramipril],1.02
12,c1ccc(CN(CC2=NCCN2)c2ccccc2)cc1 [Antazoline hydrochloride],1.01
13,CC(=O)NC[C@H]1CN(c2ccc(N3CCOCC3)c(F)c2)C(=O)O1 [Linezolid],0.582 (active)
14,O=c1[nH]c(=O)n([C@H]2C[C@H](O)[C@@H](CO)O2)cc1C(F)(F)F [Trifluridine],1.08
15,CNCC[C@@H](Oc1ccccc1C)c1ccccc1 [Tomoxetine hydrochloride],1.02
16,O=C(O)CCC(=O)c1ccc(-c2ccccc2)cc1 [Fenbufen],0.905
17,OCCN(CCO)c1nc(N2CCCCC2)c2nc(N(CCO)CCO)nc(N3CCCCC3)c2n1 [Dipyridamole],0.993
18,Cc1onc(-c2c(F)cccc2Cl)c1C(=O)N[C@@H]1C(=O)N2[C@@H]1SC(C)(C)[C@@H]2C(=O)O [Flucloxacillin sodium],0.944
19,Cc1ncc(CO)c(CO)c1O [Pyridoxine hydrochloride],0.958
20,c1ccc2c(CC3=NCCN3)cccc2c1 [Naphazoline hydrochloride],1.01

row,SMILES,growth AUC normalised to DMSO control
1,Cc1ccc2c(c1)c1c3n2CCNC3CCC1 (centres undefined) [Pirlindole mesylate],0.995
2,CCC1=C(C)CN(C(=O)NCCc2ccc(S(=O)(=O)NC(=O)N[C@H]3CC[C@H](C)CC3)cc2)C1=O [Glimepiride],1.02
3,NC1CCN(c2c(F)cc3c(=O)c(C(=O)O)cn(C4CC4)c3c2Cl)C1 (centres undefined) [Clinafloxacin],0.0486 (active)
4,CO/N=C(\C(=O)N[C@@H]1C(=O)N2C(C(=O)O)=C(COC(C)=O)CS[C@H]12)c1csc(N)n1 [Cefotaxime sodium salt],0.0499 (active)
5,CC(=O)N1CCN(c2ccc(OCC3COC(Cn4ccnc4)(c4ccc(Cl)cc4Cl)O3)cc2)CC1 (centres undefined) [Ketoconazole],1.03
6,O=C(Nc1ccc([N+](=O)[O-])cc1Cl)c1cc(Cl)ccc1O [Niclosamide],0.046 (active)
7,CCOC(=O)C1=C(C)NC(C)=C(C(=O)OC)C1c1cccc([N+](=O)[O-])c1 (centres undefined) [Nitrendipine],1.03
8,CCN(CC)CCOC(=O)C(c1ccccc1)C1CCCCC1 (centres undefined) [Drofenine hydrochloride],0.992
9,N#Cc1ccc(C(c2ccc(C#N)cc2)n2cncn2)cc1 [Letrozole],1.01
10,CC(=O)NS(=O)(=O)c1ccc(N)cc1 [Sulfacetamide sodic hydrate],1.03
11,COc1ccccc1Oc1c(NS(=O)(=O)c2ccc(C(C)(C)C)cc2)nc(-c2ncccn2)nc1OCCO [Bosentan],0.966
12,CC(C)(C)NCC(O)COc1cccc2c1CCC(=O)N2 (centres undefined) [Carteolol hydrochloride],0.985
13,CC1=Nc2ccc(Cl)cc2S(=O)(=O)N1 [Diazoxide],1.05
14,CC(=O)Oc1ccccc1C(=O)O [Acetylsalicylic acid],1.08
15,N=C(N)NCC1COC2(CCCCC2)O1 (centres undefined) [Guanadrel sulfate],0.967
16,CN(Cc1cc(Br)cc(Br)c1N)C1CCCCC1 [Bromhexine hydrochloride],1.04
17,CN1C(=O)OC(C)(C)C1=O [Trimethadione],0.975
18,CC[C@H]1OC(=O)[C@H](C)[C@@H](O[C@H]2C[C@@](C)(OC)[C@@H](O)[C@H](C)O2)[C@H](C)[C@@H](O[C@@H]2O[C@H](C)C[C@H](N(C)C)[C@H]2O)[C@](C)(O)C[C@@H](C)CN(C)[C@H](C)[C@@H](O)[C@]1(C)O [Azithromycin],0.0436 (active)
19,CC1(C)S[C@@H]2[C@H](NC(=O)[C@H](N)c3ccccc3)C(=O)N2[C@H]1C(=O)O [Ampicillin trihydrate],0.0576 (active)

# — the supplement of paper PMC12350171
